Among the data in PubChem BioAssay AID504357 (The Scripps Research Institute Molecular Screening Center, 2011) are inhibition values, retold here.

The whole screen tested about 340,000 compounds, of which about 700 (0.21%) were called active. The full list was thinned out, with actives kept by preference. Values without a mark were called inactive. No stated cut-off is given here; in the data, active means inhibition above about 22% (passing the limit was not always enough); inactive means the rest.

The target in this assay is Mu-type opioid receptor (Homo sapiens) + Delta-type opioid receptor (Homo sapiens) (UniProt P35372+P41143). Nature of the assay: inverse agonists of MOR-DOR heterodimerization, primary screen, cell-based, luminescence (AID 504357).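 Further: 0% = cells with DMSO and 100% = wells without cells with DMSO.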 Conditions: cell-based MOR-DOR heterodimer luminescence, inverse agonism; at 9.3 µM; active compounds read high.
Sequence of Mu-type opioid receptor (Homo sapiens) + Delta-type opioid receptor (Homo sapiens) (P35372 whole entry, looked up): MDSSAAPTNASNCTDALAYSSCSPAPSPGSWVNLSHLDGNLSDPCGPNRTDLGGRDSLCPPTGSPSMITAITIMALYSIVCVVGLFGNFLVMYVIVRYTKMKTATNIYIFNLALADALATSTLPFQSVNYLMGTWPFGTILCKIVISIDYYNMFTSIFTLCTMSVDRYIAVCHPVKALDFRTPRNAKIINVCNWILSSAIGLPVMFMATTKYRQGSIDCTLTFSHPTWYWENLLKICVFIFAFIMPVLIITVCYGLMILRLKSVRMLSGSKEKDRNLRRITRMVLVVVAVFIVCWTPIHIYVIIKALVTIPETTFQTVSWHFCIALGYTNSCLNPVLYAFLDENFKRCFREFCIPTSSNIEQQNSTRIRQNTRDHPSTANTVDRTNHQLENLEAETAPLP
Sequence of Mu-type opioid receptor (Homo sapiens) + Delta-type opioid receptor (Homo sapiens) (P41143 whole entry, looked up): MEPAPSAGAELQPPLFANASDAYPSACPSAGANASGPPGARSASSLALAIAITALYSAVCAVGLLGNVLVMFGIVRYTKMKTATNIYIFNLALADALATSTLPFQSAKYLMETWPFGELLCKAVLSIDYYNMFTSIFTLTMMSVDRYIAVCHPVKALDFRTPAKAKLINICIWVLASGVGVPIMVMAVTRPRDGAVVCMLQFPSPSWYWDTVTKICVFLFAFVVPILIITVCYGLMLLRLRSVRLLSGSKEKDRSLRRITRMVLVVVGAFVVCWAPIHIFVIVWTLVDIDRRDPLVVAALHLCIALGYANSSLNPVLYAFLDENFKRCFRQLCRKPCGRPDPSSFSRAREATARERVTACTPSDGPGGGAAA
The term inhibition denotes the relative decrease from the control value, in per cent. As for `CC(C)OC(=O)CN1CCN(c2ccc(Cl)cc2)CC1`, the inhibition is -2.26%.

As for `CCCCCCCCCCCCN1[C@@H](CC(C)=O)c2cc(F)cc(F)c2S1(=O)=O`, the inhibition was 8.79%.

Take `CSCCC(NC(=O)COc1ccccc1)C(=O)OCc1ccc(Cl)cc1` (stereo unspecified): the inhibition was -17.1%.

On to `CC(=O)c1ccc(NC(=O)C(C)N(C)CC(=O)Nc2ccccc2Cl)cc1` (stereo unspecified), for which the inhibition is 2.42%.

Take `Cc1ccc(S(=O)(=O)NC[C@H]2O[C@@H](n3cnc4c(N)ncnc43)[C@H](O)[C@@H]2O)s1`: the inhibition was 16.3%.

In the case of `CC1CCCCC1NC(=O)COC(=O)Cc1ccc(Cl)cc1` (stereo unspecified), the inhibition is 21.7%.

With `Cc1nc2c(-c3ccc(F)cc3)c(C)nn2c(C)c1CCC(=O)N1CCN(c2ccccn2)CC1`, the inhibition is 8.06%.

On to `CCOc1ccc(NC(=O)CN(C)CC(=O)NC(C)c2ccccc2)cc1OCC` (stereo unspecified), for which the inhibition was 1.67%.

On to `CSc1ccccc1C(=O)OCC(=O)N1CCN(C(C)=O)CC1`, for which the inhibition was 12.6%.

As to `Cc1cc(C)c(S(=O)(=O)N2CCC(C(=O)OCc3c(C)noc3C)CC2)c(C)c1`, the inhibition is 6.69%.

As to `OCC[C@H]1C[C@H](O)[C@@H](O)[C@]2(CCCCO2)O1`, the inhibition was 1.27%.

In the case of `Cc1ccc(Oc2cc(NC(=O)CCCn3nc(C)c([N+](=O)[O-])c3C)cc([N+](=O)[O-])c2)cc1`, the inhibition is -12.5%.

As to `C/C(O)=C\c1nc(=O)c2c(C)cc(C)nc2n1-c1ccccc1`, the inhibition was -10.5%.

For `Cc1cc(C)cc(N)c1`, the inhibition was 14.8%.

As for `O=C(CN1CCCSc2ccccc21)N1CCN(S(=O)(=O)c2cccc(F)c2)CC1`, the inhibition is 9.06%.

Take `COc1cc(C2C(N3C(=O)c4ccccc4C3=O)C(=O)N2c2ccc(C)c(C)c2)cc(OC)c1OC` (stereo unspecified): the inhibition is 8.56%.

`NNc1cccc(C=Cc2ccccc2)cc1=O`: the inhibition was -23.2%.

Consider `CC(C)CCSc1ncnc2c1oc1nc3c(cc12)COC(C)(C)C3`, for which the inhibition was 5.61%.

As for `Cc1ccc(Cc2nnc(SCC(=O)Nc3ccc(C)cc3C)[nH]c2=O)cc1`, the inhibition was -25.8%.

Regarding `CC1CC2=C(CC1/C=N/NC(N)=S)C(C)(C)CCC2` (stereo unspecified), the inhibition was -16.2%.

Consider `Cc1cccc(-n2c(SCC(N)=O)nc3c(c2=O)C2(CCCCC2)Cc2ccccc2-3)c1`, for which the inhibition is -5.65%.

Consider `CCOC(=O)CN1C(=O)C(O)(CC(=O)c2ccccn2)c2ccccc21` (stereo unspecified), for which the inhibition is 49.5% (active).

With `Cc1ccc(NC(=S)Nc2ccc(F)cc2)cc1`, the inhibition is 9.82%.

As for `N#Cc1cccc(NC(=O)CCC2CCCC2)c1`, the inhibition is -3.46%.

On to `Cc1ccc(S(=O)(=O)Oc2ccc(/C=N/NC(=O)c3c(Cl)cnn3C)cc2)cc1`, for which the inhibition was 6.6%.

On to `Cc1cccc(C)c1NC(=O)CN(C)C(=O)CCC(=O)c1ccccc1`, for which the inhibition is 3.3%.

On to `C=CCN1C(=O)C(O)(CC(=O)c2ccc(Cl)cc2)c2ccccc21` (stereo unspecified), for which the inhibition is 12%.

On to `Cc1ccc(NC(=O)c2cccs2)cc1S(=O)(=O)N(C)C`, for which the inhibition is 0.25%.

Regarding `Cc1ccc(S(=O)(=O)N(C)c2ccc(OCC(=O)NC3=NCCS3)cc2)cc1`, the inhibition is 7.13%.

Take `Cc1ccc2c(c1)-c1c(ssc1=S)C(C)(C)N2C(=O)CN1C(=O)c2ccccc2C1=O`: the inhibition was 11.6%.

As for `O=C(CCc1nc2sc3c(c2c(=O)[nH]1)CCCC3)NCC(=O)Nc1ccccc1Br`, the inhibition is 17%.

Turning to `O=C(O)C(=Cc1ccccc1[N+](=O)[O-])c1ccccc1`, the inhibition was 9.45%.

For the molecule `Cc1cc(C)c(S(=O)(=O)n2cc(C(C)C(N)C(=O)O)c3ccccc32)c(C)c1` (stereo unspecified), the inhibition is 8.06%.

Take `CCn1cc(/C=C2/SC(=S)NC2=O)c(C)n1`: the inhibition is 9.33%.

For `Cc1cccc(C)c1Nc1c(-c2ccccc2O)nc2ncccn12`, the inhibition is 5.45%.

For the molecule `Cc1cc(OC(=O)c2ccccc2)c([N+](=O)[O-])c(=O)[nH]1`, the inhibition was -3.39%.

As for `O=C(NCCSc1ncc(-c2ccccc2)[nH]1)c1ccco1`, the inhibition was 13.1%.

Consider `Cc1ccc(-n2nc(-c3ccco3)cc2C(=O)NCc2cccnc2)cc1`, for which the inhibition is 10.7%.

Regarding `Cc1c(C(=O)N(Cc2ccccc2)Cc2cccnc2)cnn1-c1ccc(F)cc1`, the inhibition was 15.9%.

As for `CCOCCCNC(=O)C(NC(=O)Cc1c[nH]c2ccccc12)c1ccc(OC)cc1` (stereo unspecified), the inhibition was 12.1%.

For the molecule `Cc1cc(Cl)c(S(=O)(=O)NCc2cccnc2)cc1OCC(N)=O`, the inhibition was 11.2%.

Consider `O=C(CCN1CCN(C/C=C/c2ccccc2)CC1)Nc1ccccc1Cl`, for which the inhibition was 1.43%.

As to `COc1cccc(CNC(=O)C2CCCN(S(=O)(=O)N3CC(C)CC(C)C3)C2)c1` (stereo unspecified), the inhibition was 16%.

Regarding `O=C1c2ccccc2C(=O)N1CCOc1ccc(F)cc1`, the inhibition was -0.37%.

`CN(O)C(=S)c1ccccc1`: the inhibition is 41.1% (active).

As to `FC(F)(F)C1CCCN(c2nsc3ccccc23)C1` (stereo unspecified), the inhibition was 11.2%.

In the case of `CC1(C)NC(=O)N(CCOc2cccc(Oc3ccccc3)c2)C1=O`, the inhibition is 10.6%.

For `COc1ccc(CC(=O)OC(C)C(=O)Nc2ccc(S(N)(=O)=O)cc2)cc1` (stereo unspecified), the inhibition is 6.12%.

`O=C(CCl)NNc1cccc(Cl)n1`: the inhibition is 75% (active).

As to `O=C1C(Cl)=C(N2CCOCC2)C(=O)N1c1ccccc1`, the inhibition is 7.3%.

As to `Nc1ccc2c(c1)C(O)c1ccc(Cl)cc1-2` (stereo unspecified), the inhibition was -2.52%.

For `CC1CCN(C(=O)c2ccc3c(=O)n4c(nc3c2)CCCCC4)CC1`, the inhibition is -4.92%.

For the molecule `Cc1cc(NC(=O)CN2CCC(O)(c3cccc(F)c3)CC2)no1`, the inhibition is 10.8%.

On to `O=C(C1CC(=O)N(c2ccc(F)cc2)C1)N1CCN(c2ccccc2)CC1` (stereo unspecified), for which the inhibition was 14%.

Consider `CN(/N=C/c1ccccc1)C(=S)c1ccccc1`, for which the inhibition is -3.87%.

For the molecule `COCC(C)OC(=O)c1c(N)n(CCCN2CCOCC2)c2nc3ccccc3nc12` (stereo unspecified), the inhibition is 10.3%.

As to `CCN(CC)C(=O)CN(c1cccc(OC)c1)S(=O)(=O)c1ccc(C)cc1`, the inhibition is 13%.

Consider `Cc1ccccc1OCC(=O)NNC(=O)c1ccc(-n2cncn2)c([N+](=O)[O-])c1`, for which the inhibition was 8.19%.

Consider `C[n+]1ccc(C(=O)NCc2ccccc2)cc1`, for which the inhibition was -0.68%.

For the molecule `COC(=O)c1c(NC(=O)C(=O)N2CCCCC2)sc2c1CC(C)(C)OC2`, the inhibition was -12.8%.

For `COc1c(C=O)c(CCN(C)C(=O)c2ccc(F)cc2)cc2c1OCO2`, the inhibition was 9.88%.

`O=C(CNC(=O)c1ccccc1Br)NCCSc1ccc(Br)cc1`: the inhibition was 3.63%.

Take `CCOc1cc(NS(=O)(=O)c2ccc(OC)cc2)c(OCC)cc1NC(C)=O`: the inhibition was -4.39%.

With `O=C(COc1ccccc1)Nc1ccc(F)cc1`, the inhibition is 7.72%.

`O=C1NC(=O)C(CCc2ccccc2)(c2ccccc2)N1` (stereo unspecified): the inhibition is 16.3%.

As to `O=S(=O)(c1cnccc1N1CCN(/N=C/c2ccc(Br)cc2)CC1)N1CCCCC1`, the inhibition was 6.92%.

`COC(=O)c1cccc(C(=O)N2CCCC(Nc3ccc4c(c3)OCCO4)C2)c1` (stereo unspecified): the inhibition is -2.83%.

For `O/N=C(\c1ccc2c(c1)OCCO2)C1CCCCC1`, the inhibition is 10.1%.

For the molecule `O=C1C[C@@H]2c3c(cccc3CN1Cc1ccccc1)C[C@@H](O)[C@H]2O`, the inhibition is 1.13%.

Turning to `Cc1cccc(NC(=O)NC2(C)CCS(=O)(=O)C2)c1` (stereo unspecified), the inhibition is -1.39%.

As to `CCNC(=S)NNC(=O)Cc1ccccc1`, the inhibition is 2.92%.

Consider `Cc1ccc(CN(CC(=O)NCC2CCCO2)S(=O)(=O)c2ccc(C)cc2)cc1` (stereo unspecified), for which the inhibition is 10.1%.

Regarding `CN(C)c1cc(N)c2ccccc2n1` (tested in a mixture with another compound), the inhibition was 9.35%.

On to `CCCS(=O)(=O)C(=C1Nc2ccccc2N1)S(=O)(=O)CCC`, for which the inhibition was 3.81%.

`CCOc1ccc(S(=O)(=O)N2CCCC(C(=O)N3CCC(C(N)=O)CC3)C2)cc1Cl` (stereo unspecified): the inhibition is 5.16%.

As for `CC(=O)c1ccc(NC(=O)CCc2nnc3ccc(NCc4ccco4)nn23)cc1`, the inhibition is 18.1%.

As for `O=[N+]([O-])/C=C/c1ccc2c(ccn2Cc2ccccc2)c1`, the inhibition is 38.9% (active).

For `O=C1C(=O)N(c2ccccc2)c2ccccc21`, the inhibition was 47.8% (active).

As to `CCN1CC=C2C(C#N)=C(N)C(C#N)(C#N)[C@H](c3ccoc3)[C@H]2C1`, the inhibition was -33.3%.

With `COC(CNC(=O)c1ccc2c(c1)ncn2-c1cc(C)cc(C)c1)OC`, the inhibition was 13%.

With `O=C1C(Cc2ccc(O)cc2)NC(=S)N1Cc1ccccc1` (stereo unspecified), the inhibition was 17.3%.

Turning to `O=C(c1cc2ccccc2s1)N1CCN(c2ccccn2)CC1`, the inhibition was 5.35%.

`CCCOC(=O)Cc1c(O)c2ccccc2[nH]c1=O`: the inhibition is 15.1%.

Regarding `O=C(CC(=O)c1cccnc1)c1ccccc1`, the inhibition was 13.2%.

For `COC(=O)CSc1nc2c(c(C3CC=CCC3)c1C#N)CCC2` (stereo unspecified), the inhibition is 0.33%.

`CCOc1ccc(S(=O)(=O)NCCC(=O)N2CCCCCCC2)cc1`: the inhibition was -1.55%.

As for `CC(OC(=O)CN1C(=O)c2ccccc2C1=O)C(=O)c1ccccc1` (stereo unspecified), the inhibition is 9.57%.

For `C=CCn1c(N)c(C(=O)OCC(C)C)c2nc3ccccc3nc21`, the inhibition is 55.7% (active).

As for `O=C(COC(=O)Cn1cnc2ccccc2c1=O)NCC12CC3CC(CC(C3)C1)C2`, the inhibition is 0.67%.

For the molecule `CCNc1nc(NC(C)C)nc(OCCOC(=O)c2ccccc2)n1`, the inhibition was 0.3%.

On to `Cc1ccc(C(=O)NC2CCN(C(=O)Nc3ccc(F)cc3)CC2)cc1`, for which the inhibition was 6.33%.
